mcGAS lum = inhibitors of mouse cGAS; Q8C6L5; recombinant cGAS, Kinase-Glo ATP depletion luminescence; inhibition, % at 12.5 µM; 160,000 tested, 0.15% active; AID 1259399;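 note: 0% = negative control wells and 100% = reference inhibitor with no enzyme activity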
hcGAS lum = inhibitors of human cGAS. Q8N884. recombinant h-cGAS, ATP depletion, Kinase-Glo luminescence. inhibition, % at 12.5 µM. 290,000 tested, 0.081% active;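 note: 0% = vehicle reaction and 100% = reaction without DNA for no activity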
Target sequence (Q8N884 whole entry, looked up): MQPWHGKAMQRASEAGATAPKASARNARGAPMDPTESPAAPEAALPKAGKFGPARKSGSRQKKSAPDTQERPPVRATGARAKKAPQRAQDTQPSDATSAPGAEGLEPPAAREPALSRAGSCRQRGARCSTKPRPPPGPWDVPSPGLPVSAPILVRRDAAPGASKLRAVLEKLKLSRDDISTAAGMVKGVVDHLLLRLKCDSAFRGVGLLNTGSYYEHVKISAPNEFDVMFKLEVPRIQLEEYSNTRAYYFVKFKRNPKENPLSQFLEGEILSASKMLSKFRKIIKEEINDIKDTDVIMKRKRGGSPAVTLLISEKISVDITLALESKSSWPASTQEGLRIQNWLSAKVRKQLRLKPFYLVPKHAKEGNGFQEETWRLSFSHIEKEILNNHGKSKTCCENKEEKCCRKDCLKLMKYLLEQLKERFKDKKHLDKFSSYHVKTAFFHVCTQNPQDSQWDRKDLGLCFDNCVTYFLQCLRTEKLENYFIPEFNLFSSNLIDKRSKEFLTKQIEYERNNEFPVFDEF
NPYLR7 agonist = activates Aedes aegypti NPYLR7 receptor. activation, % at 10 µM. HEK293T NPYLR7/Galpha15, GCaMP6s calcium fluorescence. 270,000 tested, 0.15% active. AID 1259423; in the data active = activation above about 40%;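 note: 0% = vehicle and 100% = reference agonist at the receptor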
Numbers without * were called inactive; . = no result given; ! = not confirmed by another sample. Hits are enriched below; roughly 0.3% of the tested compounds scored in any of these assays. Cut-off read from the data, not from the text of the source, unless noted: active = inhibition above about 40%; inactive = the rest.

SMILES	mcGAS lum	hcGAS lum	NPYLR7 agonist
COc1ccc(C(O)(c2ccc(OC)cc2)c2ccc(CN(Cc3cccc(F)c3)CC3CCCO3)o2)cc1 (configuration not stated)	-3	0	-6
O=c1ccccn1Cc1nc(-c2cc(Br)cs2)no1	-16	-7	16
Cn1nc(C2CCN(C(=O)C3C=CCN3)CC2)n(Cc2ccccc2)c1=O (configuration not stated)	.	-6	12
CCN1C(=CC=Cc2sc3ccccc3[n+]2CC)Sc2ccccc21	.	-49	-12
N#C/C(=C/c1ccc(N2CCCCC2)cc1F)c1ccc(C(=O)O)cc1	-5	0	-1
COc1cc(OC)c(OC)cc1C=C1N=C(c2cccc(C)c2)OC1=O	.	-6	3
COC(=O)CCC(=O)c1ccc(Br)s1	-4	-6	-3
N#CC1C(=N)SC(=N)C(C#N)C1c1cc(Br)ccc1F (configuration not stated)	57*	16	4
O=C(N=Nc1c(O)[nH]c2ccccc12)c1cc(-c2ccc3ccccc3c2)n[nH]1	.	-3	10
NC(=O)c1ncn(C2O[C@H](CO)[C@@H](O)[C@H]2O)c1N (some centres not stated)	.	-8	5
COc1cc(C=C2Oc3cc(O)ccc3C2=O)cc(OC)c1OC	.	-8	83*
N#Cc1c(N=CN2CCCCCC2)sc2c1CCCC2	.	-7	8
CC(Oc1ccccc1F)c1nnc(SCC(=O)N2N=C(c3cccs3)CC2c2ccco2)o1 (configuration not stated)	0	1	5
O=C(COc1cccc2cccnc12)NCC1CCCCC1	.	1	2
Nc1c(C=C2C=CC(=O)C=C2)c(=O)nc2sc(-c3ccccc3Cl)nn12	.	42*	-3
O=C(/C=C/c1ccc(Cl)cc1Cl)n1cccn1	44*	4	-10
CCN(C)Cc1cccc(CNCc2cccc3c2OCCO3)c1	.	-8	2
Nc1ncnc2c1ncn2C1O[C@H](CO)[C@@H](O)[C@@H]1O (some centres not stated)	-5	-9	-4
COC(=O)C1=C(C)NC(C)=C(C(=O)OC)C1c1ccccc1[N+](=O)[O-]	51*	17	14
c1ccc2c(-c3cc(NC4CCNCC4)nc4[nH]ccc34)n[nH]c2c1	-11	19	24
C=CCOCC(O)CN(Cc1ccc2c(c1)OCO2)Cc1cc(C)ccc1C (configuration not stated)	-2	2	12
CC(C)N1C(=O)C(=Cc2ccc(O)cc2)SC1=S	-8	-8	5
COC(=O)NNC(=S)NC(=O)C12CC3CC(CC(C3)C1)C2	.	-4	31
Oc1ccccc1C(Nc1ccccn1)c1ccc2cccnc2c1O (configuration not stated)	.	6	2
CCN1CCc2c(sc(NC(=O)CN3C(=O)CCC3=O)c2-c2nc3ccccc3s2)C1	44*	45*	24
SMILES	mcGAS lum	hcGAS lum	NPYLR7 agonist
CC(=O)CSc1sc2c(O)cc(=O)[nH]c2c1C#N	73*	-2	13
O=C(O[C@@H]1Cc2c(O)cc(O)cc2O[C@@H]1c1cc(O)c(O)c(O)c1-c1c([C@H]2Oc3cc(O)cc(O)c3C[C@H]2O)cc(O)c(O)c1O)c1cc(O)c(O)c(O)c1	37	54*	-6
O=C(c1ccccc1Cl)N1CCC(c2n[nH]c(Cc3ccccc3)n2)CC1	-11	-7	-5
COc1ccc(-n2nnnc2CNC(=O)Cc2cccc3ccccc23)cc1	-7	-4	5
CC1CNc2ccccc2N(Cc2ccccc2Cl)C1=O (configuration not stated)	-6	-2	-3
Cc1cccc2ncnc(N3CCOC(C)C3)c12 (configuration not stated)	.	-18	-1
CN(C)c1ccc(NC(=O)c2cccc(F)c2)cc1CN(C(=O)C1CC1)C1CC1	-5	-4	19
CC1(C)O[C@@H]2C[C@@](OCc3ccc(F)cc3)(C(=O)NCc3ccco3)CC(OCc3ccc(C(F)(F)F)cc3)[C@@H]2O1 (some centres not stated)	-5	-7	4
O=C(CCCSc1nnc(-c2c[nH]c3ccccc23)n1C1CC1)N1CCOCC1	12	15	3
CCN(CC)c1ccc2c(-c3ccccc3C(=O)O)c3ccc(=[N+](CC)CC)cc-3oc2c1	-28	-49	44*
COc1cc(C=C(C#N)S(=O)(=O)c2ccc(Cl)cc2)cc2c1OCCO2	.	-4	1
CCN1CCc2c(sc(NC(C)=O)c2-c2nc3ccccc3s2)C1	94*	73*	5
O=c1[nH]c2ccc(S(=O)(=O)Nc3ccccc3Oc3ccccc3Cl)cc2o1	.	10	13
COc1ccc(-n2ccnc2-c2cccc(OC)c2OC)cn1	0	-4	0
C=C1C(=O)O[C@@H]2C[C@@]3(C)CCC[C@H](C)C3=C[C@H]12	93*	-4	-6
CCC(C)C(NC(=O)c1cccc(Br)c1)C(=O)Nc1nnc(-c2ccc(Cl)cc2)s1 (configuration not stated)	-3	-6	-3

Screening data from PubChem.
